Assay results taken from PubChem BioAssay.
The source made the active and inactive calls.

Experiments:
[1] = test system: Human papillomavirus type 1a protein E7 (residues 44-93); assay: HPV1a E7 fragment binders on microarrays, primary screen, biochemical, small-molecule microarray, residues 44-93, 635 nm fluorescence (AID 1108); conditions: small-molecule microarray binding, fluorescence 635 nm; higher = more signal;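 further: E7 fragment applied at 1 µg/mL in TBST for 1 h at 4 C; score combines spot fluorescence with its signal to noise ratio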
[2] = modulators of HCV replicon luciferase signal, primary screen, HCV replication inhibitor project, Huh7 cells, luciferase reporter (AID 1109); conditions: 48 h, higher = more signal;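 further: huh7 hepatoma cells harbouring a luciferase neomycin HCV replicon reporter; luciferase luminescence as measure of HCV replicon replication; test concentration not given here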
[3] = target: Left-right determination factor 2 (Homo sapiens) (UniProt O00292); assay: LEFTY2 binders on small-molecule microarrays, primary screen, biochemical, small-molecule microarray, 635 nm fluorescence scan (AID 1110); conditions: LEFTY2 binding, higher = more signal
[4] = target: Calmodulin-1 (Homo sapiens) (UniProt P0DP23); assay: CALM1 binders on microarrays, EGTA buffer, profiling panel, biochemical, small-molecule microarray, Cy5-labelled CALM1 (AID 1111); conditions: Cy5-CALM1 binding fluorescence, higher = more signal;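 further: labelled calmodulin applied in Tris saline Tween buffer holding calcium plus EGTA and DTT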
[5] = target: Calmodulin-1 (Homo sapiens) (UniProt P0DP23); assay: calcium-bound CALM1 binders on microarrays, profiling panel, artefact control for SMM control-protein annotation, biochemical, small-molecule microarray, Cy5-labelled CALM1, plus calcium (AID 1112); conditions: Cy5-CALM1 binding fluorescence, higher = more signal;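 further: score merges spot fluorescence with signal to noise from triplicate slides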
[6] = small-molecule microarray binders of probe aWnt5a, primary screen, biochemical, biotinylated probe, 635/667 nm fluorescence (AID 1113); conditions: higher = more signal;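 further: score merges 667 nm fluorescence intensity with signal-to-noise per printed feature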
[7] = small-molecule microarray binders of probe aShh, primary screen, biochemical, biotinylated probe, 635/667 nm fluorescence (AID 1114); conditions: higher = more signal;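 further: probe is biotin-labelled aShh protein from a stem cell growth factor screen; measures binding of labelled protein to compounds printed on the slide; score merges feature fluorescence at 667 nm with signal-to-noise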
[8] = small-molecule microarray binders of probe aNog, primary screen, biochemical, biotinylated probe, 635/667 nm fluorescence (AID 1115); conditions: higher = more signal;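 further: probe is biotinylated aNog protein used at 0.15 µg/mL for 1 h at 4 C; z-score combines 667 nm fluorescence of each spot with its signal to noise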
[9] = target: Torsin-1A-interacting protein 1 (Homo sapiens) (UniProt Q5JTV8); assay: LAP1 binders from COS7 cell lysate, primary screen, small-molecule microarray, 635/667 nm fluorescence (AID 1116); conditions: COS7-hLAP1 lysate binding, 635 nm fluorescence, higher = more signal
[10] = target: Alpha-bungarotoxin (Bungarus multicinctus) (UniProt P60615); assay: alpha-bungarotoxin binders on microarray, profiling panel, artefact control for SMM control protein annotation, biochemical, small-molecule microarray, Alexa647 label, 635/667 nm fluorescence (AID 1117); conditions: alpha-BTX-A647 binding fluorescence, higher = more signal
Albumin (Bos taurus) = Albumin (Bos taurus) (UniProt P02769); assay: bovine serum albumin binders on microarray, profiling panel, artefact control for SMM control protein annotation, biochemical, small-molecule microarray, Alexa647 label, 635/667 nm fluorescence (AID 1118); conditions: BSA-A647 binding, fluorescence 635 nm, higher = more signal;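 further: score merges 667 nm emission intensity and signal-to-noise per printed compound spot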
[11] = small-molecule microarray binders of probe aXIP, primary screen, biochemical, NeuroSMM set, 635/667 nm fluorescence (AID 1119); conditions: higher = more signal, called active from +8 up or from −8 down;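 further: probe is the protein aXip251-270 applied at 1 µg/mL to compound-printed slides; binding of probe to printed compounds measured as 667 nm fluorescence plus signal to noise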
[12] = small-molecule binders of probe aNOTCH3, primary screen, biochemical, small-molecule microarray, 635/667 nm fluorescence (AID 1120); conditions: higher = more signal;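 further: probe is a biotin-tagged antibody raised against NOTCH3 rather than NOTCH3 protein; score merges spot fluorescence near 667 nm with spot signal to noise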
[13] = small-molecule binders of probe aNOTCH2, primary screen, biochemical, small-molecule microarray, 635/667 nm fluorescence (AID 1121); conditions: higher = more signal;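 further: score merges feature fluorescence read at 667 nm with its signal to noise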
[14] = target: Carbonic anhydrase 2 (Homo sapiens) (UniProt P00918); assay: CAII small-molecule binders, profiling panel, biochemical, small-molecule microarray, Alexa647-labelled CAII (AID 1122); conditions: CAII-A647 binding fluorescence, higher = more signal
[15] = COS7 lysate on small-molecule microarray, probe aHis, 635 nm (AID 1123); conditions: COS7 cell lysate, fluorescence, higher = more signal;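 further: z-score combines 667nm fluorescence intensity with signal-to-noise per printed compound spot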
[16] = compound binding in COS7 lysate, probe aLAP1, primary screen, cell lysate, small-molecule microarray (AID 1124); conditions: probe aLAP1, fluorescence, higher = more signal;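 further: lysate comes from COS7 cells expressing LAP1 and is applied at 0.3 µg/mL; score merges spot fluorescence near 667 nm with signal-to-noise over triplicate slides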
Sam68 (KHDRBS1) = assay: Sam68 small-molecule binders, primary screen, biochemical, small-molecule microarray, 635 nm fluorescence (AID 1125); conditions: small-molecule microarray binding, higher = more signal;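 further: score merges 667 nm channel intensity with signal to noise over triplicate slides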
[17] = test system: Chordin-like protein 2 (CHRDL2); assay: CHRDL2 small-molecule binders, primary screen, biochemical, small-molecule microarray, 635 nm fluorescence (AID 1126); conditions: small-molecule microarray binding, fluorescence 635 nm; higher = more signal;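 further: printed compound slides probed with Chrdl2 protein at 4 µg/mL for 1 h at 4 C; score merges 667 nm emission intensity with signal to noise over three replicate slides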
[18] = target: Concanavalin-A (Canavalia ensiformis) (UniProt P02866); assay: ConA small-molecule binders, primary screen, artefact control for SMM control protein annotation, biochemical, small-molecule microarray, Alexa647 label, 635 nm (AID 1127); conditions: ConA-A647 binding fluorescence, higher = more signal;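 further: z combines 667 nm emission intensity with signal-to-noise across three replicate slides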
Chain of Concanavalin-A (Canavalia ensiformis) (P02866 whole entry, looked up): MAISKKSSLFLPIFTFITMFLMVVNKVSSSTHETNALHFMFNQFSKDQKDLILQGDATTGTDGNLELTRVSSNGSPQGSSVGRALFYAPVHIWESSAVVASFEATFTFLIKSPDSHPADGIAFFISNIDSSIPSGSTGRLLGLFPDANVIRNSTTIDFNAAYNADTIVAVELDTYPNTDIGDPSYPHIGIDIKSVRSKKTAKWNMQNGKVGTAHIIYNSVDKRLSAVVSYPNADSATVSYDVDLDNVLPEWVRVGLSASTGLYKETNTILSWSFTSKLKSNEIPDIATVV

Chain of Left-right determination factor 2 (Homo sapiens) (O00292 whole entry, looked up): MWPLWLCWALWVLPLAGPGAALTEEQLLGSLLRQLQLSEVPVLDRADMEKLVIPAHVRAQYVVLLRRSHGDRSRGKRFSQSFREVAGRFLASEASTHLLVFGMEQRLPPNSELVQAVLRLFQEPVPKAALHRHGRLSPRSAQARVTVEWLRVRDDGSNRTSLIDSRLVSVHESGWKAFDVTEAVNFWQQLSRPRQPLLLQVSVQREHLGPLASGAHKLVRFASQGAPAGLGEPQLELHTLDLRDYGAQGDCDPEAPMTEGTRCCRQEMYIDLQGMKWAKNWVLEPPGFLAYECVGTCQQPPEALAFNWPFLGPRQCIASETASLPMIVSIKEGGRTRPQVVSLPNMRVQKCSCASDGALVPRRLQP
Chain of Torsin-1A-interacting protein 1 (Homo sapiens) (Q5JTV8 whole entry, looked up): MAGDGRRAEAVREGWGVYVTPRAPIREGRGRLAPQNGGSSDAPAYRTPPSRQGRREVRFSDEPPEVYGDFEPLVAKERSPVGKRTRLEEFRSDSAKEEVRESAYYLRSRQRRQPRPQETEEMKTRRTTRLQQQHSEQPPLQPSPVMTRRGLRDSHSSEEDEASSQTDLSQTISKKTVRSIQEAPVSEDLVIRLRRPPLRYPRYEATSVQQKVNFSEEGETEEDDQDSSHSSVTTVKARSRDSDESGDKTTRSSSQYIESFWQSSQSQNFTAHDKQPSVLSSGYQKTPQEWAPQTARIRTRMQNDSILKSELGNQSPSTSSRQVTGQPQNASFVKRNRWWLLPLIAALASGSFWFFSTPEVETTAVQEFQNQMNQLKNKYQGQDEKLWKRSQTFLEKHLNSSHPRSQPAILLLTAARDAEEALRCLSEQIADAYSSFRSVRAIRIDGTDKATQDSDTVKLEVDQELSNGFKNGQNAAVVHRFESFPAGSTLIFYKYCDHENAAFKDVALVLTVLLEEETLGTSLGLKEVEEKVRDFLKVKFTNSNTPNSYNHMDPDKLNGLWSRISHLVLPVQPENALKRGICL
Chain of Alpha-bungarotoxin (Bungarus multicinctus) (P60615 whole entry, looked up): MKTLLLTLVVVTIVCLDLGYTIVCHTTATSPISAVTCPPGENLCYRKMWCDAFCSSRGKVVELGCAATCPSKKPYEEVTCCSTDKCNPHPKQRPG
Chain of Albumin (Bos taurus) (P02769 whole entry, looked up): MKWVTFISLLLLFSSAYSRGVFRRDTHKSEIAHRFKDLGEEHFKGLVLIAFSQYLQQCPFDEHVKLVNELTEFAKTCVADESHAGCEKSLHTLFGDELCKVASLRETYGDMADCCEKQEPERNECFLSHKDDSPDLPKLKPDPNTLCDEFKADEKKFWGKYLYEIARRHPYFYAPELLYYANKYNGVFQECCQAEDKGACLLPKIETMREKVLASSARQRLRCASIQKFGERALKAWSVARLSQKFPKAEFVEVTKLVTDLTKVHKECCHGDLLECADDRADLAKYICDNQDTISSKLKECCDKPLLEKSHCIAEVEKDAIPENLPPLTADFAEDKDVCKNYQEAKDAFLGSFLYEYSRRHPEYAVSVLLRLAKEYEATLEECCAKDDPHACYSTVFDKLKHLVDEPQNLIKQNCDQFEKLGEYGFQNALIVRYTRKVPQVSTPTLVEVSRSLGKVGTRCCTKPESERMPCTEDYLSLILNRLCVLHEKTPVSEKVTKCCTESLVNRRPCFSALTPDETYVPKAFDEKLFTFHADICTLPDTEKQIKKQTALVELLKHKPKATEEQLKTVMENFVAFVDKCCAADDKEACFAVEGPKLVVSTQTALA

| SMILES | composite z-score [1] | z-score [2] | composite z-score [3] | composite z-score [4] | composite z-score [5] | composite z-score [6] | composite z-score [7] | composite z-score [8] | composite z-score [9] | composite z-score [10] | composite z-score (Albumin (Bos taurus)) | composite Z-score [11] | composite z-score [12] | composite z-score [13] | composite z-score [14] | composite z-score [15] | composite z-score [16] | composite z-score (Sam68 (KHDRBS1)) | composite z-score [17] | composite z-score [18] |
| --- | --- | --- | --- | --- | --- | --- | --- | --- | --- | --- | --- | --- | --- | --- | --- | --- | --- | --- | --- | --- |
| O=C(NN=C1C[C@@H](O)[C@@H](O)[C@@H]2[C@@H]3C(=O)N(c4ccc(F)cc4F)C(=O)[C@@H]3CC[C@@H]12)OCc1ccccc1 | 0.782 | -0.769 | 0.312 | -0.0007 | -0.226 | 0.0354 | -0.0553 | -0.562 | 0.547 | 0.736 | 0.458 | -0.662 (inactive) | 0.0952 | -0.123 | 0.129 | 0.229 | 0.3 | 0.661 | 0.272 | 0.247 |
| COC(=O)C1(C)C=C2C(=C(c3ccccc3)C(=O)C2C)CN1 (stereo not given) | -1.06 | -0.546 | -1.3 | 0.29 | -0.0125 | -0.034 | -0.119 | 1.74 | 1.72 | -0.422 | 0.226 | -0.107 (inactive) | -0.128 | 0.0633 | 0.479 | 0.895 | -0.368 | -0.999 | -0.368 | -1.06 |
| Cc1cc(C)c(-c2cc([C@H](C)ON=C3[C@H]4CCn5c(=O)n(-c6ccccc6)c(=O)n5[C@H]4[C@H](O)[C@@H]4O[C@H]34)on2)c(C)c1 | 0.548 | -4.92 | 0.59 | 0.0681 | -0.386 | 0.0559 | 0.184 | -0.0554 | 0.441 | 0.322 | 0.652 | -0.853 (inactive) | 0.125 | -0.205 | 0.311 | 0.486 | 0.0647 | 0.416 | 0.231 | 0.706 |
| CCN1C(=O)[C@H]2[C@H]3[C@H](O)[C@H](O)CC(=NOC[C@@H](C)[C@H](OCc4ccccc4)C(C)C)[C@@H]3CC[C@H]2C1=O | 0.306 | -1.47 | 0.358 | 0.809 | 0.484 | -0.133 | -0.262 | 0.124 | 0.329 | 0.234 | 0.665 | 0.0576 (inactive) | -0.152 | -0.131 | -0.0205 | 0.276 | -0.504 | 0.614 | -0.13 | -0.223 |
| Cc1cc2c(c(=O)o1)[C@H](O)[C@H]1O[C@H]1C2=O | -1.5 | -2.16 | 0.761 | -0.766 | -1.38 | -0.208 | 0.0048 | -0.359 | 0.17 | 0.0658 | -1.02 | -0.18 (inactive) | 0.255 | -0.0076 | 0.0024 | -0.682 | -0.106 | -0.333 | 0.26 | -0.0383 |
| CO[C@H]1COC(=O)CC=C[C@H](C)[C@@H](NS(=O)(=O)c2ccc(C)cc2)COC(=O)CC=C[C@@H]1C | 0.0839 | -1.72 | 0.694 | -0.46 | -0.521 | -0.0738 | -0.13 | 0.0613 | 0.37 | -0.153 | -0.498 | -0.38 (inactive) | -0.0436 | -0.151 | -0.0698 | -0.51 | 0.216 | 0.165 | 0.713 | -0.408 |
| CCN1C(=O)[C@H]2[C@H]3[C@H](O)[C@H](O)CC(=NOC(C)CN4CCCCc5nc(C)c(C)cc54)[C@@H]3CC[C@H]2C1=O (stereo not given in full) | -0.504 | -1.17 | 0.905 | -2.14 | -1.31 | -0.184 | 0.0796 | -0.0489 | -0.401 | -0.294 | -0.428 | -0.467 (inactive) | -0.0511 | -0.0539 | -0.144 | -0.144 | 0.0096 | 0.238 | 1.22 | -0.0891 |
| CCOc1ccc(N2C(=O)/C(=C/C=C/c3ccccc3OC)S(=O)(=O)C2c2cccc([N+](=O)[O-])c2)cc1 (stereo not given) | -0.432 | -2.17 | 0.49 | 1.27 | 0.545 | 0.0017 | -0.2 | 0.0373 | 0.351 | 0.321 | 0.382 | -0.327 (inactive) | 0.0762 | -0.0793 | -0.138 | 0.13 | 0.32 | -0.319 | 0.198 | 0.133 |
| CC1CC/C=C\[C@H]2OC34C=CCN(Cn5nnc6ccccc65)C(=O)[C@H]3N(CCO)C(=O)[C@@H]4C2C(=O)O1 (stereo not given in full) | -0.487 | -0.505 | -0.28 | -0.614 | 0.383 | -0.147 | -0.291 | -0.256 | 2 | -0.118 | 1.13 | 1.12 (inactive) | -0.319 | -0.15 | 0.942 | 2.59 | 1.06 | 0.0381 | -1.62 | -0.903 |
| CC(C)CN1CCc2nc(-c3ccccc3)c3c(c2CC1)CO[C@@H](C)C3 | -0.749 | -0.747 | 0.774 | -0.268 | -0.177 | 0.027 | 0.191 | -0.138 | 0.12 | 0.405 | -0.249 | -0.002 (inactive) | 0.154 | -0.16 | -0.143 | -0.258 | -0.673 | -0.168 | 0.74 | 0.0721 |
| COCCCNC(=O)[C@@]1(Sc2ccc(C)cc2)CC(=O)N(Cc2ccccc2)[C@@H]1c1ccc(CO)cc1I | 0.362 | -2.02 | -1.54 | -1.11 | 0.214 | -0.0928 | -0.0362 | -0.176 | 1.5 | 1.23 | 0.757 | 0.394 (inactive) | -0.178 | 0.0079 | 0.688 | 0.987 | 0.791 | -0.249 | -0.527 | -1.27 |
